Hits are enriched below; roughly 19% of the tested compounds scored in any of these assays.
IL-1B inflam inh: inflammasome signaling inhibition, IL-1 beta readout. THP-1 LPS/ATP IL-1B secretion, AlphaLISA, 16 h; hits give low values. activity change, % at 57.5 µM. hit rate 4.7% among 360,000. AID 743279; in the data active = activity change below about -50%; inconclusive = mostly about -30% to -49%; note: % is set by controls: 0 for no effect and ±100 for the full control effect
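Secreted IL-1B measured by AlphaLISA bead assay after 16 h compound exposure of THP-1 cells; compounds (final up to 57.5 uM) added 1 h before LPS (250 ng/mL) and ATP (1.25 mM) stimulation; lower signal means less secretion.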
DT40 TDP1 no CPT: qHTS for Inhibitors of human tyrosyl-DNA phosphodiesterase 1 (TDP1): qHTS in cells in absence of CPT; AID 686978, 2013; Potency, µM (titrated, usually from 46.2 µM), inactives show at the highest dose activity change, negative = growth inhibition, actives largely listed as inhibitors; hit rate 15% among 420,000; DT40 Tdp1-/- hTDP1 cells, no CPT, ATP luminescence, 48 h; note: potency is the fitted concentration of half-maximal effect; % is set by controls: 0 for no effect and ±100 for the full control effect; nearly all actives have a fitted effect of over 55% in size
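No-CPT arm: Tdp1-/-;hTDP1 DT40 cells (400/well) plus compounds, incubated ≥48 hr at 37 °C. Readout CellTiter-Glo luminescence.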
TGFb SMAD3 inh: TGF-b pathway inhibition. HepG2 CAGA-GFP TGF-b/SMAD3 reporter, GFP fluorescence, 18 h; TGF-beta stimulated, 500 pg/mL final. Potency, µM (series often up to 46.1 µM), without a hit: at the top dose activity, negative = inhibition, most hits filed as inhibitors. hit rate 1.2% among 410,000. AID 588855; note: potency is the fitted concentration of half-maximal effect; % is set by controls: 0 for no effect and ±100 for the full control effect; nearly all actives have a fitted effect of over 65% in size
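TGF-beta reporter screen: HEPG2 CAGA-GFP, 1% FBS, 500 pg/mL TGF-beta final, 18 h; per-cell GFP summed per well; curves fitted and categorized by class.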
HepG2 tox: HepG2 cytotoxicity, counter-screen for TGF-b inhibitors | HepG2 CAGA-GFP viability, ATP luminescence, 18 h | Potency, µM (doses to about 46.1 µM), for inactives: at the top dose activity change, negative = cytotoxicity, most hits filed as cytotoxic | hit rate 0.76% among 410,000 | AID 588856; note: potency is the fitted concentration of half-maximal effect
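HepG2 CAGA-GFP cells (1000/well, DMEM with 1% FBS) received compound, then TGF-beta at 500 pg/mL final, and were incubated 18 hours at 37 degrees C. Viability was read by CellTiter-Glo luminescence. Media-only wells were set as complete cell-killing and DMSO as no toxicity.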
ASM inhibitor: inhibitors of human secretory acid sphingomyelinase; P17405; placental ASM, HMU-PC fluorogenic substrate, 60 min; Potency, µM (highest dose often 57.5 µM), for the others: at the highest dose activity change, negative = inhibition, usual class: inhibitors; hit rate 0.006% among 340,000; note: potency is the fitted concentration of half-maximal effect
Target sequence (P17405 47-631 limits assumed): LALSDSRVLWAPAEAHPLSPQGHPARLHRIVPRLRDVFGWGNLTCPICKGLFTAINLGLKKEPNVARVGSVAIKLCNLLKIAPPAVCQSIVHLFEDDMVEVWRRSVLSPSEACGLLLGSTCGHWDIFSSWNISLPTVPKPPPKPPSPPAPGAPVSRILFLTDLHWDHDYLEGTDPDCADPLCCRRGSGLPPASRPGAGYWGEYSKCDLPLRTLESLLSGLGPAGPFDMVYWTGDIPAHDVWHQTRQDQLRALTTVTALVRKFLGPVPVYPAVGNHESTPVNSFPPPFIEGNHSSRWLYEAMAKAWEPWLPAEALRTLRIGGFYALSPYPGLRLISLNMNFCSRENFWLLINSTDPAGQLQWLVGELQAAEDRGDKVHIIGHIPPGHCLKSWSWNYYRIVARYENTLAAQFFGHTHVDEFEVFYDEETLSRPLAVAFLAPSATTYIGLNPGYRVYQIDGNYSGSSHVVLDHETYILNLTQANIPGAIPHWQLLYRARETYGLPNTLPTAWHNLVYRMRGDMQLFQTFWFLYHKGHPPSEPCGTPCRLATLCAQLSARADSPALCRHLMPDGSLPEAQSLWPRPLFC
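HMU-PC0 cleavage (9 uM final) by human placental ASM, 60 min at 37 °C following 10 min compound exposure at RT; stopped at pH 10, fluorescence Ex 386/Em 447 nm.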
DT40 TDP1 CPT: DT40-hTDP1 cell growth loss with CPT; chicken DT40 Tdp1-/-;hTDP1 cells + 20 nM CPT, ATP luminescence, 48 h; Potency, µM (top dose mostly 46.2 µM), without a hit: top-dose activity change, negative = growth inhibition, actives largely listed as inhibitors; hit rate 12% among 420,000; note: potency is the fitted concentration of half-maximal effect; % is set by controls: 0 for no effect and ±100 for the full control effect; nearly all actives have a fitted effect of over 55% in size
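Chicken DT40 Tdp1-/- cells stably complemented with human TDP1 were seeded at 400 cells/well in medium containing 20 nM camptothecin, exposed to pin-transferred compounds, and grown at 37 °C for at least 48 hr. Viability was read as ATP luminescence.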
Numbers without * were called inactive; ? = inconclusive; · = no result shown; ! = not confirmed by another sample. Unless noted, calls come from the whole dose curve; as a rule, active = well fitted curve in the direction sought with a large enough effect; inconclusive = small, poorly fitted or top-dose-only effect, or another doubt; inactive = no such curve, though single readings can be large; an effect the other way counts as inactive or inconclusive.

SMILES	IL-1B inflam inh	DT40 TDP1 no CPT	TGFb SMAD3 inh	HepG2 tox	ASM inhibitor	DT40 TDP1 CPT
COc1ccc(N2CCN(S(=O)(=O)CCNC(=O)Cc3ccc(-c4ccccc4)cc3)CC2)cc1	·	?	-26%	-10%	·	?
S=c1[nH]cnc2scc(-c3ccccc3)c12	13	23µM*	-6%	-17%	8%	?
Nn1c(SCC(=O)NCCc2ccc(F)cc2)nnc1C1CCCCC1	10	-5%	-3%	3%	4%	0%
CC(C)(C)c1ccc(-c2csc(NC(=O)CN3C(=O)NC4(CCCCC4)C3=O)n2)cc1	-16	9.2µM*	22%	-6%	-4%	10µM*
CC(C)N1CCC1(C)C(=O)Nc1ccc2cn[nH]c2c1 (stereo not given)	23	-16%	-3%	-17%	·	?
c1ccc2c(NC3CCCC3)nnc(NC3CCCC3)c2c1	-24	16µM*	?	-27%	56%	?
CC(Oc1ccccc1)C(=O)N1CCc2ccccc2C1 (stereo not given)	0	-1%	-11%	-1%	3%	?
CCOC(=O)c1ccc(S(=O)(=O)Nc2ccc(N3CCOCC3)cc2)cc1	1	?	-3%	-9%	-1%	21µM*
CCOc1ccc(Nc2oc(-c3cccc(Cl)c3)nc2C#N)cc1	7	?	-5%	-16%	38%	?
O=C(COc1ccc(Br)cc1)Nc1cccc2cccnc12	·	?	8%	-14%	·	?
CC(=O)NNc1nc(-c2ccc(NC(C)=O)cc2)cs1	-7	6%	-3%	-4%	-2%	-12%
O=C(Nc1ccc(Oc2cccnc2)cc1)c1ccc([N+](=O)[O-])cc1	?	?	-7%	-26%	0%	-26%
CCOc1ccc(NC(=O)N[C@@H](Cc2ccccc2)C(=O)O)cc1	17	4%	5%	3%	7%	4%
C=CCOC(=O)C1=C(C)OC(N)=C(C#N)C1c1ccc2c(c1)OCO2 (stereo not given)	18	16µM*	-14%	2%	0%	26µM*
COCC(=O)Nc1ccc(OCc2ccccc2)cc1	4	-18%	-8%	-18%	5%	-17%
COCCNC(=O)C1CCCN(C(=O)c2nc(C)oc2C)CC1 (stereo not given)	3	13%	-3%	-1%	·	4%
CC1(c2ccccc2)NC(=O)N(CC(=O)Nc2nc(-c3ccccn3)cs2)C1=O (stereo not given)	-3	15µM*	?	-6%	·	23µM*
COCCNC(=O)CSc1nc2ccccc2nc1Cc1ccc(C)cc1	·	-16%	0%	-24%	·	-25%
CC1=C(n2nnc([N+](=O)[O-])n2)C(c2cccnc2)C(C#N)=C(N)O1 (stereo not given)	?	?	?	-12%	3%	9.2µM*
CCn1c(=O)n(CC)c2cc(N3CCCC3)c(NC(=O)c3c(F)cccc3F)cc21	20	12µM*	-8%	-25%	-14%	?
CCOC(=O)c1ccc(N2C(=O)c3n[nH]c(C)c3C2c2ccc(O)cc2)cc1 (stereo not given)	15	?	-4%	4%	2%	-20%
CCCCN(CCCC)C1=Nc2ccccc2N/C1=C(/C#N)C(=O)OCC	-7	21µM*	85%	4%	6%	21µM*
Cc1noc(C)c1COc1cccc(C(=O)NCCc2c[nH]c3ccccc23)c1	6	21µM*	-20%	1%	-8%	13µM*
CCCc1cc(C(=O)Nc2cccc3ccccc23)n(C)n1	12	?	4%	0%	-2%	?

Compound activity from PubChem BioAssay.
